Experimental data taken from paper PMC4336329 (PLoS ONE, 2015).
In all, about 310,000 compounds went through this assay and about 14,000 (4.5%) showed an effect of 50% or more. Effects have a minus sign here. The full list was thinned out, with strong results kept by preference.

These compounds were tested against human ether-à-go-go-related gene (hERG) potassium channel (human, UniProt Q12809) (assay: primary screen, population patch clamp on CHO cells stably expressing hERG; higher = less effect of the substance).
Chain of human ether-à-go-go-related gene (hERG) potassium channel (Q12809 whole entry, looked up): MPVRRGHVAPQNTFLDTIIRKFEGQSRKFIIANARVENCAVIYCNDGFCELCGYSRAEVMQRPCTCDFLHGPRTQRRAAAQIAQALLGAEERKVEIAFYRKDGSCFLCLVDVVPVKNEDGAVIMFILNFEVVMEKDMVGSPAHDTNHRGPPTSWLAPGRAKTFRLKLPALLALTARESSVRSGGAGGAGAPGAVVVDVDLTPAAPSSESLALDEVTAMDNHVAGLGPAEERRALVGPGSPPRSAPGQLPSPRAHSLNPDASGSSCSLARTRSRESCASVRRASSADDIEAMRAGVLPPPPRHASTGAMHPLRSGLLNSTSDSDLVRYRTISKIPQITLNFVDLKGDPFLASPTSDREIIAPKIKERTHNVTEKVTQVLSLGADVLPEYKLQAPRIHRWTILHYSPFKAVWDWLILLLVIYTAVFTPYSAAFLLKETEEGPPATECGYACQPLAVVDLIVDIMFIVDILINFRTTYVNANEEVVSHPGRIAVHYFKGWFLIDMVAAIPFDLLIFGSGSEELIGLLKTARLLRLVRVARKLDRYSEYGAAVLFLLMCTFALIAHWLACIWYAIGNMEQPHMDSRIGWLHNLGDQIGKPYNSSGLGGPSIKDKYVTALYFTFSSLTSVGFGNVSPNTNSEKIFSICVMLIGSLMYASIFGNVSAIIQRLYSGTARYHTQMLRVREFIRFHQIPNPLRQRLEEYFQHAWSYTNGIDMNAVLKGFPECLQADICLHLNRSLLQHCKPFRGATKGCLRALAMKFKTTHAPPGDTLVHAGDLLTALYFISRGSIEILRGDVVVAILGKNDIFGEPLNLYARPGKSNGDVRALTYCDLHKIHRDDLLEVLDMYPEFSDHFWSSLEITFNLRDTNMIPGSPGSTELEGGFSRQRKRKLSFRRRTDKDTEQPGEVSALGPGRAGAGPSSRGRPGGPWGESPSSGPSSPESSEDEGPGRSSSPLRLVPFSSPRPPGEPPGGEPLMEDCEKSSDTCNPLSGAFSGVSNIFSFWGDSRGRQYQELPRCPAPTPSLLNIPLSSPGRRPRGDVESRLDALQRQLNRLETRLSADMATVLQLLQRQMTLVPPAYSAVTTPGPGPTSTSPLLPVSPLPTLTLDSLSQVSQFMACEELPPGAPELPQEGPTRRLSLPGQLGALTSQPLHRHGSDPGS
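Further: peak tail current of the secondary pulse compared with the same well before compound.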

Row | SMILES | hERG current change (%, negative = inhibition) at 10uM
1 | COC(=O)CCC(=O)OC1(C)C(=O)C2=CN(C3CC3)C(c3ccc(OC)cc3)=CC2=C(Br)C1=O (centres unmarked) | 14.4%
2 | COC(=O)C1=C(c2ccccc2)C[C@@H]2CC[C@H]1N2C(=O)NCc1cccc2ccccc12 | -12.2%
3 | COCCCNC(=O)c1oc2ccc(S(=O)(=O)N(C)C3CCCCC3)cc2c1C | -4.45%
4 | COc1ccc(CCNC(=O)C2CCN(C(=O)c3ccc(F)cc3)CC2)cc1 | 10.2%
5 | O=P(C(c1ccc2c(c1)OCO2)N1CCOCC1)(N1CCOCC1)N1CCOCC1 (centres unmarked) | 4.64%
6 | CCCn1c(NCc2cc(OC)ccc2OC)nc2ccccc21 | -51.3%
7 | COc1ccc(CCn2c(O)c(C=Nc3ccccc3F)c(=O)[nH]c2=O)cc1OC | 20.3%
8 | CCOc1ccc(OCCSc2nc3ccccc3[nH]2)cc1 | -0.985%
9 | O=C(NCc1ccco1)c1ccc(Cl)c(S(=O)(=O)N2CCOCC2)c1 | -7.4%
10 | O=C(COC(=O)c1cccc(Cl)c1)Nc1cc(Cl)ccc1Oc1ccccc1 | 15.1%
11 | CCOC(=O)N1CCN(C(=O)C2CCN(S(=O)(=O)N3CCCC3)CC2)CC1 | 6.91%
12 | Cc1ccc(S(=O)(=O)Oc2cccc(/C=N/n3cnnc3)c2)cc1 | -49%
13 | Nc1nonc1-n1nnc(C(=O)N/N=C/c2cccc(Cl)c2)c1-c1cccs1 | 3.81%
14 | CCOC(=O)N1CCc2c(sc(NC(=O)c3ccc(S(=O)(=O)N4CCCC4)cc3)c2C#N)C1 | 19.3%
15 | CC(C)c1c(C(=O)N/N=C/c2ccc(-c3ccccc3)cc2)nnn1-c1nonc1N | 26.6%
16 | COc1cccc(CNC(=O)CC2C(=O)NCCN2CCCc2ccccc2)c1 (centres unmarked) | -6.17%
17 | CCC(C(=O)Nc1ccccn1)c1ccccc1 (centres unmarked) | 1.4%
18 | O=C(N/C(=C\c1cccnc1)c1nc2ccccc2[nH]1)c1cccc(Br)c1 | -54.9%
19 | Cn1nc(C(=O)N2CCN(c3cccc(Cl)c3)CC2)c2c1-c1ccccc1S(=O)(=O)C2 | -53.4%
20 | Cc1ccc(C(=O)Nc2cc(C(C)C)c(O)c(C(C)C)c2)cc1 | -4.12%
21 | COc1cccc(CN2CCCC(N3CCc4ccccc4C3)C2)c1O (centres unmarked) | -17.7%
22 | COc1cccc(N2C(=O)CC(N3CCc4ccccc4C3)C2=O)c1 (centres unmarked) | 13.1%
23 | COc1cc(S(=O)(=O)N(Cc2ccc(C)cc2)Cc2ccco2)ccc1-n1cnnn1 | 2.53%
24 | CCCCCn1c(N)c(C(=O)NCCN2CCOCC2)c2nc3ccccc3nc21 | -17.1%
25 | N#CC1(NC(=O)COC(=O)c2cc([N+](=O)[O-])ccc2N2CCCC2)CCCCC1 | -29.8%
26 | CC(C)Oc1ccc(C(CC(=O)O)c2ccc(F)cc2)cc1 (centres unmarked) | 6.58%

Row | SMILES | hERG current change (%, negative = inhibition) at 10uM
27 | Cc1ccc(C(=O)c2c3ccc([N+](=O)[O-])cc3[n+]([O-])n2CCC[NH3+])cc1.O=C([O-])C(F)(F)F | -65.4%
28 | O=C(CN1CCN(S(=O)(=O)c2ccccc2)CC1)NC1CC1 | 15.3%
29 | CCOC(=O)C1(Cc2ccc(Cl)cc2)CCN(C(=O)C2=NNC(=O)CC2)CC1 | -69.6%
30 | CCCn1nnnc1SCC(=O)Nc1sc(C)c(C)c1C#N | 0.801%
31 | c1ccc(C2=Nc3cccnc3C(c3ccccc3)=NN2)cc1 | 15.9%
32 | O=C(Nc1ccccc1)c1cc2ccccc2o1 | -7.55%
33 | CCOc1ccc(S(=O)(=O)Nc2cccc(C(=O)NCCCn3ccnc3)c2)cc1 | 10.5%
34 | CCCC(=O)N1CCN(c2nnc(-c3ccc(C)cc3)c3ccccc23)CC1 | -81.1%
35 | CCOC(=O)c1c(NC(=O)C2COc3ccccc3O2)sc2c1CC(C)(C)NC2(C)C (centres unmarked) | -12.1%
36 | CC(NC(=O)c1cc2c(=O)n3ccccc3nc2n(CC2CCCO2)c1=N)c1ccccc1 (centres unmarked) | -75.2%
37 | Cc1cc(C(=O)O[C@H]2[C@H](Cc3ccccc3)NS(=O)(=O)[C@H]3C[C@@H]4C=C[C@]23O4)ccc1[N+](=O)[O-] | -1.67%
38 | Cc1ccc(S(=O)(=O)NCC(=O)NCC(=O)OC(C(=O)NC(N)=O)C(C)C)cc1C (centres unmarked) | 8.86%
39 | COCCNC(=O)CSc1cc(=O)n(C)c2cc(Cl)ccc12 | 2.04%
40 | Clc1ccc(OCc2nnc(SCc3nc4ccccc4[nH]3)n2Cc2ccco2)cc1 | -36%
41 | O=C(OCCOc1cccc(Cl)c1)c1cc(S(=O)(=O)N2CCOCC2)ccc1F | -14%
42 | Cc1csc(=Nc2cccnc2)n1Cc1ccco1 | -0.17%
43 | CCOC(=O)c1nc(C)n(-c2cc(Cl)ccc2Cl)n1 | 1.64%
44 | CCOC(=O)Nc1sc(C)c(C)c1C(N)=O | 9.44%
45 | COc1ccc(NP(=O)(Nc2ccc(OC)cc2)Oc2ccccc2)cc1 | -13.9%
46 | Cc1ccccc1OS(=O)(=O)c1cn(C)c(=O)n(C)c1=O | 11.4%
47 | CCCCn1c(SCC(=O)N2CCC(C(=O)OCC)CC2)nc2cc(S(N)(=O)=O)ccc21 | -70.7%
48 | Cc1ccc2sc(N(CCCN(C)C)C(=O)c3ccc(Br)s3)nc2c1C.Cl | -71.7%
49 | O=C(O)c1ccn[nH]1 | -0.906%
50 | O=C(CN1CCN(Cc2ccccc2)CC1)Nc1cccc(S(=O)(=O)N2CCCCCC2)c1 | -76.3%
51 | O=S(=O)(NCCC(c1ccc(F)cc1)c1ccco1)c1ccccc1 (centres unmarked) | -7.77%
52 | CN(CCNC(=O)CN1CCN(Cc2ccccc2Cl)C1=O)Cc1ccccc1 | -30.4%

Row | SMILES | hERG current change (%, negative = inhibition) at 10uM
53 | Cc1ccc(N2CCN(CC(O)COc3ccc([N+](=O)[O-])cc3)CC2)cc1 (centres unmarked) | -76.4%
54 | CC(=O)[C@@H]1[C@@H](C)N(Cc2ccccc2)C(=O)N[C@H]1c1cccc(C(F)(F)F)c1 | 5.55%
55 | COc1cccc(NC(=O)Cc2nnc(SCC(=O)NC(C)c3ccccc3)n2C)c1 (centres unmarked) | 15.1%
56 | O=C(/C=C/c1ccc(OC(F)F)cc1)Nc1cccc(S(=O)(=O)N2CCOCC2)c1 | 14.2%
57 | Cc1ccc(NC(=O)C(c2ccccc2)N2CCN(CC(=O)NC3CC3)CC2)cc1Cl (centres unmarked) | -46.7%
58 | COc1ccccc1NS(=O)(=O)NC(=O)c1cn(C)c2ccccc12 | 16.8%
59 | COc1cccc(-c2nn(-c3ccccc3)cc2CN(C)Cc2ccno2)c1 | 3.65%
60 | COc1ccc(C(=O)N2CCC(n3nccc3NC(=O)C3CC3)CC2)c(OC)c1OC | 24.7%
61 | COC(=O)c1cc(=O)n(Cc2cccs2)c(=Nc2ccccc2)s1 | -0.229%
62 | Cc1ccc(S(=O)(=O)NC(CCc2ccccc2)CC(=O)C(C)(C)C)cc1 (centres unmarked) | -0.463%
63 | Cc1ccc(NC(=O)CSc2nnc(CNC(=O)c3cccs3)o2)c(C)c1 | 6.79%
64 | O=C(Nc1ccc([N+](=O)[O-])cc1)Nc1nc(-c2ccc(Cl)s2)cs1 | 25.7%
65 | O=C(COc1ccc(Cl)cc1)Nc1cccc(-c2ccc(N3CCOCC3)nn2)c1 | 0.684%
66 | COc1ccc2c(c1)sc(N)[n+]2Cc1cc(C)cc2cccnc12.[Br-] | -74%
67 | Cc1ccc(C(=O)N/C(=C\C=C\c2ccccc2)C(=O)NCc2ccco2)cc1 | -50.3%
68 | CC(NC(=O)C1C(=O)N(CCO)C2(C)CC1c1ccccc1O2)c1ccccc1 (centres unmarked) | -14.4%
69 | Cc1cccc(OCC(=O)NCc2cc(C)nc3ccccc23)c1 | -9.05%
70 | Cc1ccc(Cn2nnnc2CN2CCC(n3nnc4cc(C)ccc43)CC2)cc1 | -65.2%
71 | CCOC(=O)C1CCCCN1C(=O)CCc1c(C)nc2cc(-c3ccccc3)nn2c1C (centres unmarked) | -64.4%
72 | CC(C)c1nc2ccc(NC(=O)C34CC5CC(CC(C5)C3)C4)cc2[nH]1 | 4.9%
73 | Cc1cc(C)nc(NC(N)=NCCc2c[nH]c3ccccc23)n1 | 11.6%
74 | Cc1ccc2nc3c(cc(C(=O)NC4CCCC4)c(=N)n3C3CCCCC3)c(=O)n2c1 | -77.2%
75 | COc1ccc(OCCNC(=O)/C=C/c2ccc([N+](=O)[O-])cc2)cc1 | -64.7%
76 | CC1=Nc2ccccc2N=C(NC(=O)/C=C/C(=O)O)C1c1ccccc1 (centres unmarked) | 2.53%
77 | O=c1oc2cc(Br)ccc2n1Cc1ccccc1 | 18.6%
78 | Cc1ccc(C)c(/C=N/NC(=S)NC(C)C)c1 | 30.3%

Row | SMILES | hERG current change (%, negative = inhibition) at 10uM
79 | O=C(NCCN1CCN(C(=O)c2cccs2)CC1)C(=O)Nc1ccc(Br)cc1 | -73.7%
80 | Cc1ccc(C(=O)Nc2ccccc2N2CCN(C(=O)C(C)C)CC2)cc1C | -18.7%
81 | O=C(COc1ccc(Br)cc1)N/N=C1/SCC(=O)N1Cc1ccco1 | -59.8%
82 | CCOC(=O)C1CCCN(Cc2cn[nH]c2-c2ccc(F)cc2F)C1 (centres unmarked) | -2.03%
83 | CC(C)(C)C1CCC(=NOC(=O)c2ccc(F)cc2)CC1 (centres unmarked) | 15.7%
84 | CCN(CC)C(=O)c1csc(Nc2cccc3ccccc23)n1 | -16.9%
85 | CCN1CCN(c2ccc(NC(=O)C(C)C)cc2Cl)CC1 | -20%
86 | CC1(C)CCC(=O)C=C1Nc1ccc(F)c(Cl)c1 | 7.56%
87 | CC(C)Cn1c(CN2CCN(C(=O)c3ccco3)CC2)nc2c1c(=O)n(C)c(=O)n2C | -12.2%
88 | CC(C)Oc1cccc(C(=O)C2CCCN(Cc3ccon3)C2)c1 (centres unmarked) | -3.37%
89 | O=C(Nc1ccc(Cl)cc1)OC1CN2CCC1CC2 (centres unmarked) | -40.6%
90 | Cc1cc(C)c(S(=O)(=O)NCC2CCC(C(=O)NCc3ccc4c(c3)OCO4)CC2)c(C)c1 (centres unmarked) | -1.15%
91 | CCOc1ccc(N(CC(=O)NCCc2ccc(OC)cc2)S(C)(=O)=O)cc1 | -0.0301%
92 | N#CC(Cc1ccccc1OC(F)F)c1nc2ccccc2[nH]1 (centres unmarked) | -16.2%
93 | O=[N+]([O-])c1ccc(N2CCCCC2)cc1N1CCOCC1 | -11.3%
94 | Cc1[nH]c2ccc(C(=O)OC(C)C(=O)N(C)c3ccccc3)cc2c1C (centres unmarked) | 1.13%
95 | CCSc1ncnc2c(C#N)c3n(c12)CCCCC3 | -23.8%
96 | Cc1cc(C)nc(SCC(=O)Nc2ccc(S(=O)(=O)N3CCCCC3)cc2)n1 | -61.3%
97 | O=C(Cn1c(=O)n(Cc2ccco2)c(=O)c2ccccc21)NCC1CCCO1 (centres unmarked) | 2.5%
98 | O=S(=O)(Nc1nc2ccccc2nc1Nc1ccc(N2CCOCC2)cc1)c1cc(Cl)ccc1Cl | -0.376%
99 | COc1ccc(-c2csc3ncnc(N4CCN(c5ccc(OC)cc5)CC4)c23)cc1 | -11.2%
100 | NS(=O)(=O)c1ccc(CCNC(=O)/C=C/c2ccc([N+](=O)[O-])cc2)cc1 | -69.8%
101 | COc1ccc(NC(=S)N(CCCN2CCC(C)CC2)Cc2cccs2)cc1Cl | -73.1%
102 | O=C(c1cc2c(s1)-c1ccccc1OC2)N1CCN(c2ccccc2)CC1 | 8.08%
103 | COc1ccc(-n2nnnc2SCC(=O)Nc2cc(OC)c([N+](=O)[O-])cc2C)cc1 | 42.4%
104 | Cc1cc(OCC(O)CN2C(C)CCCC2C)ccc1C(C)C (centres unmarked) | -32.4%
